In publication PMC7862700, “An all-to-all approach to the identification of sequence-specific readers for epigenetic DNA modifications on cytosine”:

Key:
Experiment in all cases: DAPPL (digital affinity profiling via proximity ligation, sequencing); 10 mM Tris-HCl pH 7.5, 50 mM NaCl, 1 mM DTT, 4% glycerol, room temperature, 30 min; GST-TFs on glutathione beads, 16-mer random dsDNA library, 0.1% formaldehyde crosslink after washing; high values mean tight binding
FLI1 = target: T1, FLI1 (Homo sapiens, UniProt Q01543 1-452); conditions: protein: recombinant; tags: N-terminal GST; dsDNA, one strand shown
T1 sequence: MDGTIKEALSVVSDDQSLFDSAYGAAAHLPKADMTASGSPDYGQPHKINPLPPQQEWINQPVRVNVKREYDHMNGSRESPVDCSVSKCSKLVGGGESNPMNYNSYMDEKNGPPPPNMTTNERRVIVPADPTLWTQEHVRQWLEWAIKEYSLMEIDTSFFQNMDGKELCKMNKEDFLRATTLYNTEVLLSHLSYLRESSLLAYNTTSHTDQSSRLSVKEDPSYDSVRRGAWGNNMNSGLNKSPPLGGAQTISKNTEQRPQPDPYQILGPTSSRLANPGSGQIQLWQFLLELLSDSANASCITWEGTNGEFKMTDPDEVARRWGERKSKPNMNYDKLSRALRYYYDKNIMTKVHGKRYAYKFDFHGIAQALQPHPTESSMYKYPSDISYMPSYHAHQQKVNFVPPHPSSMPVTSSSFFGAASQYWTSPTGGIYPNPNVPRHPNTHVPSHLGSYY
How it was run: (§1)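 Beads coated with glutathione captured GST-fused human transcription factors that had been expressed in yeast, and the factors were then given DNA barcodes and pooled with a tag-only sample. The pools were incubated with 200 nmole of a random double-stranded 16-mer DNA library in Tris/NaCl/DTT/glycerol buffer for 30 min at room temperature, washed, crosslinked with 0.1% formaldehyde and proximity-ligated with BsaI/T4 ligase at 37 °C for 1 h. PCR amplification and Illumina NextSeq500 sequencing came last. Binding signal is each hexamer's read frequency for a factor divided by its frequency for the tag-only sample.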

ELK1 = target: T2, ELK1 (Homo sapiens, UniProt P19419 1-428); conditions: protein: recombinant; tags: N-terminal GST; dsDNA, one strand shown
T2 sequence: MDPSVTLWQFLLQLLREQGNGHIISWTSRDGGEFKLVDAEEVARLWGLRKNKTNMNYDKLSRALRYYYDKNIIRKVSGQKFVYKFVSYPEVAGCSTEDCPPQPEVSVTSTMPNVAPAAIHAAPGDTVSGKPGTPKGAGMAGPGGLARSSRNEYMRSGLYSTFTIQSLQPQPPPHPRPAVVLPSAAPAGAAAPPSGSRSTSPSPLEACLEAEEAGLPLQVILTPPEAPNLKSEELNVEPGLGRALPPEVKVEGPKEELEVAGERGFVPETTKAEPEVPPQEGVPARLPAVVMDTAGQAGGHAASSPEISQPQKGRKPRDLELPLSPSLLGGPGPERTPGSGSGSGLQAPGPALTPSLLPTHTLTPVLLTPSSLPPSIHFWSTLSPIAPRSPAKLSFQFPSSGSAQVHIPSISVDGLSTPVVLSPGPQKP
How it was run: as §1

GABPA = target: T3, GABPA (Homo sapiens, UniProt Q06546 1-454); conditions: protein: recombinant; tags: N-terminal GST; dsDNA, one strand shown
T3 sequence: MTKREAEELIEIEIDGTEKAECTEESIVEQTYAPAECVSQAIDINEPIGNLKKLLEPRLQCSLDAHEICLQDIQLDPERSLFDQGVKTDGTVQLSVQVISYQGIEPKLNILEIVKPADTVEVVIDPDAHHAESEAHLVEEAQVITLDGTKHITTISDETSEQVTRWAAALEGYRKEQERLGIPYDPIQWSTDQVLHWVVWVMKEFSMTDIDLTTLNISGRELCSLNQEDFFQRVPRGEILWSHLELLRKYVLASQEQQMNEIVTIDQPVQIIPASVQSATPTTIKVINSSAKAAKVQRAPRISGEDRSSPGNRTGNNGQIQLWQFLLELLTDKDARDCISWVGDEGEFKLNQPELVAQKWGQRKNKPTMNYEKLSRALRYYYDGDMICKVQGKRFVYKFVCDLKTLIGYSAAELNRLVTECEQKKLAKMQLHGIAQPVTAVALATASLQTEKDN
How it was run: as §1

ERG = target: T4, ERG (Homo sapiens, UniProt P11308 1-479); conditions: protein: recombinant; tags: N-terminal GST; dsDNA, one strand shown
T4 sequence: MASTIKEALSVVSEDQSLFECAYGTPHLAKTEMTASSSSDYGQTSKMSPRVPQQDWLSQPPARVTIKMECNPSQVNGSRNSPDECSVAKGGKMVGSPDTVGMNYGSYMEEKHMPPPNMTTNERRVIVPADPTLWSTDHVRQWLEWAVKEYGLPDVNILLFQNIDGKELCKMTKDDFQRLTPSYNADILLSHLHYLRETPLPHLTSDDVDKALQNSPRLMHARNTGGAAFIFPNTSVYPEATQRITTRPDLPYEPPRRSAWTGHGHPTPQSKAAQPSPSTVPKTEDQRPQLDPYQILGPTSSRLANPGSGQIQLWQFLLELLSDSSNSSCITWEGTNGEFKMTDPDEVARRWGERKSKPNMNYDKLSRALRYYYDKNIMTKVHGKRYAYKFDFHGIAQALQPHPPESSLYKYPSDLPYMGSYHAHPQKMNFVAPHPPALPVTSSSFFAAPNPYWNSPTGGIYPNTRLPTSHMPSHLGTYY
How it was run: as §1

ELF1 = ELF1 (Homo sapiens, UniProt P32519 1-619); conditions: protein: recombinant; tags: N-terminal GST; dsDNA, one strand shown
ELF1, sequence (P32519 whole entry): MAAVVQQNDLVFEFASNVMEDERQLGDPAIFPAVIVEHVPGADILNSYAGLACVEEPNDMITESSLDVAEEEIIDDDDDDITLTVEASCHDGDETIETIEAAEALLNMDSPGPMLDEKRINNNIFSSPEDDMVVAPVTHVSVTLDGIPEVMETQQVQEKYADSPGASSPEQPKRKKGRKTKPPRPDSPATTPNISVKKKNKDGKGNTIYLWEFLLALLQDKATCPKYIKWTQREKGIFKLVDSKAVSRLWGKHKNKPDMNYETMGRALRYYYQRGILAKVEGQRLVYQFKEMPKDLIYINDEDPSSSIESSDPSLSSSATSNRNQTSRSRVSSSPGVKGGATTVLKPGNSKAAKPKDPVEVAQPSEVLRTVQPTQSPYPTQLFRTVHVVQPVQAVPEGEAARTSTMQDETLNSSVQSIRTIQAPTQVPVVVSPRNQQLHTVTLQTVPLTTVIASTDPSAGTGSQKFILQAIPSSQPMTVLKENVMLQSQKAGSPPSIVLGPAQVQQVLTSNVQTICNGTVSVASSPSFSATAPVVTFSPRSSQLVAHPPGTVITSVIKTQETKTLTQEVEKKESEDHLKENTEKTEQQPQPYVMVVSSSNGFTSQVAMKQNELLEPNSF
How it was run: as §1

EHF = target: T5, EHF (Homo sapiens, UniProt Q9NZC4 1-300); conditions: protein: recombinant; tags: N-terminal GST; dsDNA, one strand shown
T5 sequence: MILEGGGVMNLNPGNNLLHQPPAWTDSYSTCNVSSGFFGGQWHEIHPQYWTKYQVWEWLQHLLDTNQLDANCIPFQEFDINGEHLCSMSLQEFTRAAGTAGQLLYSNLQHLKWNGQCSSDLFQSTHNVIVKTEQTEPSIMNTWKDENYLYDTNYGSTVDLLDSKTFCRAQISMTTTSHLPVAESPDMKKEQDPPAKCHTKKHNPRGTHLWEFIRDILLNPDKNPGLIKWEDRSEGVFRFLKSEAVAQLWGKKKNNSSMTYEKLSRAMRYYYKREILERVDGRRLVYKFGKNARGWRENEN
How it was run: as §1

SPI1 = SPI1 (Homo sapiens, UniProt P17947 1-270); conditions: protein: recombinant; tags: N-terminal GST; dsDNA, one strand shown
How it was run: as §1

SPIB = SPIB (Homo sapiens, UniProt Q01892 1-262); conditions: protein: recombinant; tags: N-terminal GST; dsDNA, one strand shown
SPIB, sequence (Q01892 whole entry): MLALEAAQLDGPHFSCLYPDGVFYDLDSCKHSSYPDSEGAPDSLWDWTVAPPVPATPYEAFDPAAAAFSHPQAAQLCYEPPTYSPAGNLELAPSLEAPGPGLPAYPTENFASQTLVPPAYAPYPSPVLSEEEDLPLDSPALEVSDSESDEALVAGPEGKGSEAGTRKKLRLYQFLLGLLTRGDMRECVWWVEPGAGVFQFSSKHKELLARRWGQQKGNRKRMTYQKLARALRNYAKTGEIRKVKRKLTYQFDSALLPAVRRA
How it was run: as §1

ELK3 = target: T6, ELK3 (Homo sapiens, UniProt P41970 1-407); conditions: protein: recombinant; tags: N-terminal GST; dsDNA, one strand shown
T6 sequence: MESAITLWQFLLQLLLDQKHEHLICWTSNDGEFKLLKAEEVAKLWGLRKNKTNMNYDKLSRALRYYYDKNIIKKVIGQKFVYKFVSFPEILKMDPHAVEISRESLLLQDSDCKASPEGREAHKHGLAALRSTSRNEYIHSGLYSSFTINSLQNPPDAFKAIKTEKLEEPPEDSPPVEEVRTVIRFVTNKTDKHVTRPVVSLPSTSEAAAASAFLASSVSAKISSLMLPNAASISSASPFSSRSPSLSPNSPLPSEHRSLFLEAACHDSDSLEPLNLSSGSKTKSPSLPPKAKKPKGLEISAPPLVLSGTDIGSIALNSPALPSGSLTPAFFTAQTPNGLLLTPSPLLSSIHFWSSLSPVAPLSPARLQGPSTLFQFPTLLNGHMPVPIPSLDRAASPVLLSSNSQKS
How it was run: as §1

FEV = target: T7, FEV (Homo sapiens, UniProt Q99581 1-238); conditions: protein: recombinant; tags: N-terminal GST; dsDNA, one strand shown
T7 sequence: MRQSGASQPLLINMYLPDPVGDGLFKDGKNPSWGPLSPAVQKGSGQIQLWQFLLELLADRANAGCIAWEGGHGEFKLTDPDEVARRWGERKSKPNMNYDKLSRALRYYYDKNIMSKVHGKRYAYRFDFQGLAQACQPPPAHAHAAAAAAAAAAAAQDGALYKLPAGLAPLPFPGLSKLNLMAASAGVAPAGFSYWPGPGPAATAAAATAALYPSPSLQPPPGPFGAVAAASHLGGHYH
How it was run: as §1

ETV5 = ETV5 (Homo sapiens, UniProt P41161 1-510); conditions: protein: recombinant; tags: N-terminal GST; dsDNA, one strand shown
ETV5, sequence (P41161 whole entry): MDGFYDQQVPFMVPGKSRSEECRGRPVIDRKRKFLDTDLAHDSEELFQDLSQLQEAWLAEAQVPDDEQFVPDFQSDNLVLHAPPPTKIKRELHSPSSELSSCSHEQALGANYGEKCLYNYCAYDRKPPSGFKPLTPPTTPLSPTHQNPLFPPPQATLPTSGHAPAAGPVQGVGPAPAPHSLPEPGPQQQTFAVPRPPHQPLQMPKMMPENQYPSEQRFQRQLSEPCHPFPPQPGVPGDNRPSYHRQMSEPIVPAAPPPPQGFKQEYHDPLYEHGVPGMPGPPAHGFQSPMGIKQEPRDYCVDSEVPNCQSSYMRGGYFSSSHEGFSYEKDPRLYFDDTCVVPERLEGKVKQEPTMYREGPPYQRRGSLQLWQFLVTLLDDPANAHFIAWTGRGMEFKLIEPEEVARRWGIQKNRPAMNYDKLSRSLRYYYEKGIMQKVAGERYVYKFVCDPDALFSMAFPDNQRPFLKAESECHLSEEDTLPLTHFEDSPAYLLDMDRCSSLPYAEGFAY
How it was run: as §1

HSF1 = HSF1 (Homo sapiens, UniProt Q00613 1-529); conditions: protein: recombinant; tags: N-terminal GST; chain copies: 3; dsDNA, one strand shown
HSF1, sequence (Q00613 whole entry): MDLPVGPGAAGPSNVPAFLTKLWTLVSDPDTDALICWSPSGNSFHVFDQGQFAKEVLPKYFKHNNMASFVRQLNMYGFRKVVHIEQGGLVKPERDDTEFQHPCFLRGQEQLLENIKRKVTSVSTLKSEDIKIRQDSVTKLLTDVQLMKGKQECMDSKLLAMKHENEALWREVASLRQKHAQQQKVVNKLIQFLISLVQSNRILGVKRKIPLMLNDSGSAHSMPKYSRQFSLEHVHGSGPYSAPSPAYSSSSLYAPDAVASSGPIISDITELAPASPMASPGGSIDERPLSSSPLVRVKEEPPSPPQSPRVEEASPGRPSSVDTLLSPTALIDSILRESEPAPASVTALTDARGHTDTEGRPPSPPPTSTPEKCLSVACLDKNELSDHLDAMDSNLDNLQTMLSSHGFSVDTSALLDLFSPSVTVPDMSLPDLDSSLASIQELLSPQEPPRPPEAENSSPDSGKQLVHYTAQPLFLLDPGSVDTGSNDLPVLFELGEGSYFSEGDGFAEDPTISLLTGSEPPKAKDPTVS
How it was run: as §1

SPIC = target: T8, SPIC (Homo sapiens, UniProt Q8N5J4 1-248); conditions: protein: recombinant; tags: N-terminal GST; dsDNA, one strand shown
T8 sequence: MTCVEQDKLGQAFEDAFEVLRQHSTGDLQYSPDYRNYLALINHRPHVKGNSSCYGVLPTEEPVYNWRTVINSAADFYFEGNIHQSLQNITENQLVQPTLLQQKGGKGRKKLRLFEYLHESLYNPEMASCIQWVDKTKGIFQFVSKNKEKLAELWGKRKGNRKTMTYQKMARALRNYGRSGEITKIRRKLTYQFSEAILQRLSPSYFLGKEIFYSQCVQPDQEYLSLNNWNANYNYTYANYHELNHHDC
How it was run: as §1

ELF4 = ELF4 (Homo sapiens, UniProt Q99607 1-663); conditions: protein: recombinant; tags: N-terminal GST; dsDNA, one strand shown
ELF4, sequence (Q99607 whole entry): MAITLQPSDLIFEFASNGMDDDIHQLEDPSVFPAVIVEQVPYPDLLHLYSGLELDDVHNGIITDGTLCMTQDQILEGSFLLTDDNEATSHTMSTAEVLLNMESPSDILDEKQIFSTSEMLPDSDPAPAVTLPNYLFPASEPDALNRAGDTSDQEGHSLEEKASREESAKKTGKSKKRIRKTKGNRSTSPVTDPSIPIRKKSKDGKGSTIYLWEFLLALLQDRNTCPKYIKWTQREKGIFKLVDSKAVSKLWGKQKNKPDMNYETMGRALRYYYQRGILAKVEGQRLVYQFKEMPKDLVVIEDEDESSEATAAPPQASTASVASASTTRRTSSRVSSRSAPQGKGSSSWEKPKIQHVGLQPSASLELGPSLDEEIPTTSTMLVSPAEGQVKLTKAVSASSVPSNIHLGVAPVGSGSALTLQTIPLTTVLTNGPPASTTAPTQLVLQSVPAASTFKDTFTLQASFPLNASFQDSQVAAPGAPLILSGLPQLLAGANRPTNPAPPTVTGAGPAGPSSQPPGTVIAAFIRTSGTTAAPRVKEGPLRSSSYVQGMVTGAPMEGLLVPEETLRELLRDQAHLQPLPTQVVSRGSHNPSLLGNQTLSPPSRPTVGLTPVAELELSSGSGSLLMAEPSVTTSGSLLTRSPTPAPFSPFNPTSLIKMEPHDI
How it was run: as §1

ELK4 = target: T9, ELK4 (Homo sapiens, UniProt P28324-2 1-405); conditions: protein: recombinant; tags: N-terminal GST; dsDNA, one strand shown
T9 sequence: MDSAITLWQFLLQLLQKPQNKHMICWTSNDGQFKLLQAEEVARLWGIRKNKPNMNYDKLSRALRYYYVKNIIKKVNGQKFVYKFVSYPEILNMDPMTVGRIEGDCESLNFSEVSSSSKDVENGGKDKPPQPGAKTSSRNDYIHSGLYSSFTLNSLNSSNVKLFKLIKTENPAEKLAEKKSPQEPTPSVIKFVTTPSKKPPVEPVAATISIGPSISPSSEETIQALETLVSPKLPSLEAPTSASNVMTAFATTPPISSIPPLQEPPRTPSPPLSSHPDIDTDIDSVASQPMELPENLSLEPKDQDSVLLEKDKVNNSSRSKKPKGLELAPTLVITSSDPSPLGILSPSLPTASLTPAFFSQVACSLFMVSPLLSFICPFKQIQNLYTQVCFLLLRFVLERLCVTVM
How it was run: as §1

ETV2 = target: T10, ETV2 (Homo sapiens, UniProt O00321 1-342); conditions: protein: recombinant; tags: N-terminal GST; dsDNA, one strand shown
T10 sequence: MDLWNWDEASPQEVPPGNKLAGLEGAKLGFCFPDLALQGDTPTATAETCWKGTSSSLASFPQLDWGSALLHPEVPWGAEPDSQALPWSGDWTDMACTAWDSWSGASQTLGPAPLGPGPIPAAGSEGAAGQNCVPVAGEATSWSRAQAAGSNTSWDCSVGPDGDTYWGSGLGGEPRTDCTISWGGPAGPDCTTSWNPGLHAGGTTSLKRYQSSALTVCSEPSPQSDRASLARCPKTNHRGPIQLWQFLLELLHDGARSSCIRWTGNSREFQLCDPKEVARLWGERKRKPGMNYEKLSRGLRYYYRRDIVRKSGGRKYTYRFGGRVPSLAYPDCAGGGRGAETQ
How it was run: as §1

ELF3 = target: T11, ELF3 (Homo sapiens, UniProt P78545 1-371); conditions: protein: recombinant; tags: N-terminal GST; dsDNA, one strand shown
T11 sequence: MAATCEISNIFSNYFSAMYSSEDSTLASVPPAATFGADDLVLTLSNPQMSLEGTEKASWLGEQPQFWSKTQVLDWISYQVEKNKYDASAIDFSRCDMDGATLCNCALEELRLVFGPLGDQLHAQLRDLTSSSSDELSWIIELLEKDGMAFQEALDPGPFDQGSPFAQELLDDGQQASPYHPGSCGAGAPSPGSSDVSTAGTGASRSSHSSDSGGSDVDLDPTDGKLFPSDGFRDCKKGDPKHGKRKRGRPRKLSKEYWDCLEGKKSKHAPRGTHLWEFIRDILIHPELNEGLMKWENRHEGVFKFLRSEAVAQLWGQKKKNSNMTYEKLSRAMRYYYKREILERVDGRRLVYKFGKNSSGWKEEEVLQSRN
How it was run: as §1

CRX = CRX (Homo sapiens, UniProt O43186 1-299); conditions: protein: recombinant; tags: N-terminal GST; dsDNA, one strand shown
CRX, sequence (O43186 whole entry): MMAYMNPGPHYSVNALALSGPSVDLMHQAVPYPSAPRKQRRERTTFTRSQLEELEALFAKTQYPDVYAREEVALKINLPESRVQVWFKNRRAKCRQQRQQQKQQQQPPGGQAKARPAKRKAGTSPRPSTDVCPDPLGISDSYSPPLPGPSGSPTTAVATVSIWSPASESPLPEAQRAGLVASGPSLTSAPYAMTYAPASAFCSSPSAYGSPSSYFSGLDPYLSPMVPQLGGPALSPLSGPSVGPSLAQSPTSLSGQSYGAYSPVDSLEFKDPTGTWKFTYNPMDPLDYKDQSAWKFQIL
How it was run: as §1

ETV1 = ETV1 (Homo sapiens, UniProt P50549 1-477); conditions: protein: recombinant; tags: N-terminal GST; dsDNA, one strand shown
ETV1, sequence (P50549 whole entry): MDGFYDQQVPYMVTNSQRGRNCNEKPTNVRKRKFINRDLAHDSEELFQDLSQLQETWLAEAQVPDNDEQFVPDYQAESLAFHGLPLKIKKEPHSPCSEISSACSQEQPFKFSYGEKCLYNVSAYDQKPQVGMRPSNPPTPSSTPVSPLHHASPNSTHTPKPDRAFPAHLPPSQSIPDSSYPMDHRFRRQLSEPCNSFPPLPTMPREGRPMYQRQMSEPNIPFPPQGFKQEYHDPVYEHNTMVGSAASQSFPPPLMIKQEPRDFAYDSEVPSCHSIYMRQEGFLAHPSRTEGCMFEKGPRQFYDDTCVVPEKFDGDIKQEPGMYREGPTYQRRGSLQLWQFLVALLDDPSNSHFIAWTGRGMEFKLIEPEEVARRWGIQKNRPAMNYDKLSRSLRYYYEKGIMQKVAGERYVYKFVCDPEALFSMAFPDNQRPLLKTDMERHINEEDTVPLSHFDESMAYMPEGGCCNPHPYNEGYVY
How it was run: as §1

## CCGTTC
FLI1
  binding signal: 1.32 fold enrichment (6-mer frequency, TF over GST control)
ELK1
  binding signal: 1.38 fold enrichment (6-mer frequency, TF over GST control)
GABPA
  binding signal: 1.39 fold enrichment (6-mer frequency, TF over GST control)
ERG
  binding signal: 1.38 fold enrichment (6-mer frequency, TF over GST control)
ELF1
  binding signal: 1.46 fold enrichment (6-mer frequency, TF over GST control)
EHF
  binding signal: 1.5 fold enrichment (6-mer frequency, TF over GST control)
SPI1
  binding signal: 1.39 fold enrichment (6-mer frequency, TF over GST control)
SPIB
  binding signal: 1.47 fold enrichment (6-mer frequency, TF over GST control)
ELK3
  binding signal: 1.4 fold enrichment (6-mer frequency, TF over GST control)
FEV
  binding signal: 1.48 fold enrichment (6-mer frequency, TF over GST control)
ETV5
  binding signal: 1.43 fold enrichment (6-mer frequency, TF over GST control)
HSF1
  binding signal: 1.18 fold enrichment (6-mer frequency, TF over GST control)
SPIC
  binding signal: 1.32 fold enrichment (6-mer frequency, TF over GST control)
ELF4
  binding signal: 1.37 fold enrichment (6-mer frequency, TF over GST control)
ELK4
  binding signal: 1.23 fold enrichment (6-mer frequency, TF over GST control)
ETV2
  binding signal: 1.4 fold enrichment (6-mer frequency, TF over GST control)
ELF3
  binding signal: 1.36 fold enrichment (6-mer frequency, TF over GST control)
CRX
  binding signal: 1.11 fold enrichment (6-mer frequency, TF over GST control)
ETV1
  binding signal: 1.27 fold enrichment (6-mer frequency, TF over GST control)
